# Experimental data taken from PubChem BioAssay (NCATS).
# Where “and” joins values, the source holds several entries; their conditions need not be identical. Equal values may be shown once. Inconclusive results are not listed. A call without a number means that no potency is given here. Some structures have more than one record in an assay (separate samples or runs), and their calls can disagree. Calls of active or inactive are those of the source. Unless noted, the call rests on the fitted dose curve; in most records, active means well fitted curve in the direction sought with a large enough effect; inconclusive means small, poorly fitted or top-dose-only effect, or another doubt; inactive means no such curve, though single readings can be large; an effect the other way counts as inactive or inconclusive.
# Key:
# [1] = qHTS for Inhibitors of Plasmodium falciparum (DD2) proliferation (AID 504314);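 further: parasite DNA measured by SYBR Green fluorescence after red cell lysis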
# In short: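 Quantitative HTS growth inhibition: SYBR Green I binding to parasite DNA after 72 h drug exposure of infected erythrocytes (0.3% parasitemia, 2.5% hematocrit). Signals normalized per plate to inhibitor and vehicle wells.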
# [2] = qHTS for Inhibitors of Plasmodium falciparum (GB4) proliferation (AID 504315); further: nearly all actives have a fitted effect of over 50% in size; further: potency means the concentration at half of the fitted maximal effect
# In short: (§1)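 Erythrocytes infected with P. falciparum line (0.3% parasitemia, 2.5% hematocrit final) incubated with compounds 72 h at 37 °C, 5% CO2; SYBR Green lysis buffer added, fluorescence read next day. Normalized to 0.29 uM artemisinin and DMSO.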
# [3] = qHTS for Inhibitors of Plasmodium falciparum (7G8) proliferation (AID 504316); further: nearly all actives have a fitted effect of over 65% in size; further: potency means the concentration at half of the fitted maximal effect
# In short: as §1
# [4] = qHTS for Inhibitors of Plasmodium falciparum (HB3) proliferation (AID 504318); further: nearly all actives have a fitted effect of over 60% in size; further: potency means the concentration at half of the fitted maximal effect
# In short: as §1
# [5] = biological target: Atrial natriuretic peptide receptor 1 (Homo sapiens) (UniProt P16066); assay: Natriuretic polypeptide receptor (hNpr1) antagonism - Pilot CMLD screen (AID 1347052; calls by dose curve;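 further: cGMP level read as GloSensor luciferase luminescence after agonist stimulation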; further: potency means the concentration at half of the fitted maximal effect)
# Sequence of Atrial natriuretic peptide receptor 1 (Homo sapiens) (P16066 whole entry, looked up): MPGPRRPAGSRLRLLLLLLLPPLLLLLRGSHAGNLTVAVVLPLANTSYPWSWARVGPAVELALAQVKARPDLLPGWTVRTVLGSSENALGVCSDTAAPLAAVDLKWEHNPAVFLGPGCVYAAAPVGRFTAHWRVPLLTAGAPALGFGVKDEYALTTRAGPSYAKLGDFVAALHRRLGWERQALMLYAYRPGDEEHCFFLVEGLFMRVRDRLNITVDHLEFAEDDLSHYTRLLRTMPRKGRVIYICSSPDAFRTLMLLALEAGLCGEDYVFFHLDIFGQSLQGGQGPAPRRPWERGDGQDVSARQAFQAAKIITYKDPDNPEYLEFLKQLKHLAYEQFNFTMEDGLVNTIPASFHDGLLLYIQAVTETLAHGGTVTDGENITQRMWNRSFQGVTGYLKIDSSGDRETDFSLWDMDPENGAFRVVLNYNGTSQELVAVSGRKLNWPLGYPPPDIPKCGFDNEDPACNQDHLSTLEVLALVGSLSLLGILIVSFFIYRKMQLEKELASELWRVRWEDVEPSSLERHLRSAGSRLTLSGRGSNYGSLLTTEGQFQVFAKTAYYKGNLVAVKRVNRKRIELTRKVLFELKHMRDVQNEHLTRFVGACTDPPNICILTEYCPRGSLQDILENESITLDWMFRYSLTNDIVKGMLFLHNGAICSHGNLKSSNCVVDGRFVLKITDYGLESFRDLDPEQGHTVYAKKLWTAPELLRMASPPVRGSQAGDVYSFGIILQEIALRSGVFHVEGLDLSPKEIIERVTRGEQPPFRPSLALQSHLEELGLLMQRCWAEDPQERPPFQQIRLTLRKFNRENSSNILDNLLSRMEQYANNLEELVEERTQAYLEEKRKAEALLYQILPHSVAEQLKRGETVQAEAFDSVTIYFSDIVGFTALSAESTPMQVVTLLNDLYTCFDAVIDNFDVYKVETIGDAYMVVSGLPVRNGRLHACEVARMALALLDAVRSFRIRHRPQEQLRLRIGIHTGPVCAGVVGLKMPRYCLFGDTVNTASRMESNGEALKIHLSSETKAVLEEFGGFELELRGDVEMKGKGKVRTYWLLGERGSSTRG
# [6] = qHTS for Inhibitors of Plasmodium falciparum (CP250) proliferation (AID 504320)
# In short: as §1
Structure (SMILES),Potency [1],Potency [2],Potency [3],Potency [4],Potency [5],Potency [6]
COC(=O)C1=C(C)N(CC2CC2)C(=O)NC1c1ccccc1 (stereo not given),inactive,inactive,inactive,inactive,inactive,–
CC(=O)OC[C@H]1O[C@H](CCON=C[C@@H](C)[C@H](OCc2ccccc2)C(C)C)C=C[C@@H]1OC(C)=O,inactive,inactive,inactive,inactive,inactive,inactive
CCOC(=O)C1=CN(CCCc2cn(Cc3ccccc3)nn2)C(=O)NC1c1ccccc1 (stereo not given),inactive,inactive,inactive,inactive,inactive,inactive
CCOC(=O)CNC(=O)O[C@H]1C(=O)c2ccc(OC)cc2O[C@@H]1c1ccc2c(c1)OCO2,inactive,inactive,inactive,inactive,inactive,inactive
Cc1ccccc1Nc1oc(-c2ccccc2)nc1CCc1ccccc1,inactive,inactive and 1.51 µM (active),inactive and 1.69 µM (active),inactive and 1.69 µM (active),inactive,–
COC(=O)C1=C(C)N(Cc2ccccc2)C(=S)NC1c1ccc(Br)cc1 (stereo not given),inactive,inactive,inactive,inactive,inactive,inactive
COC(=O)N[C@@H](C=Cc1ccco1)[C@]1(C(=O)OC)CCCC1=O,inactive,inactive,inactive,inactive,inactive,inactive
C=CCN1C=C2C(=O)C(C)(OC(=O)c3ccc(OC)cc3)C(=O)C(c3ccco3)=C2C=C1CCCC (stereo not given),inactive,inactive,inactive,inactive,inactive,–
COC(=O)N[C@H](CC(C)=O)c1cccc(F)c1,inactive,inactive,inactive,inactive,inactive,inactive
CC(=O)OC[C@H]1O[C@H](CC=NO[C@H](C)CN2CCCCc3nc(C)c(C)cc32)C=C[C@@H]1OC(C)=O,inactive,inactive,inactive,inactive,inactive,–
CCN1C(=S)NC(c2cccc(F)c2)C(C(=O)OC)=C1C (stereo not given),inactive,inactive,inactive,inactive,inactive,inactive
CCN1C(=NCc2ccc3c(c2)OCO3)N[C@@H](c2ccccc2)[C@H](C(=O)OC)[C@H]1C,inactive,inactive,inactive,inactive,inactive,inactive
CCCCC1=CC2=C(c3ccco3)C(=O)C(C)(OC(=O)c3ccc(OC)cc3)C(=O)C2=CN1C(CO)CO (stereo not given),inactive,inactive,inactive,inactive,inactive,inactive
CCN1C(=O)NC(c2cccs2)C(C(=O)OC)=C1C (stereo not given),inactive,inactive,inactive,inactive,inactive,inactive
C#CCN1C(=O)[C@]2(OCCC=C[C@@H]2C)c2cc(OC)ccc21,inactive,inactive,inactive,inactive,inactive,–
CCC(C)CN1C(=O)NC(c2ccccc2)C(C(=O)OC)=C1C (stereo not given),inactive,inactive,inactive,inactive,inactive,–
COC(=O)CC=C[C@@H](C)[C@@H](COc1ccccc1Br)OC,inactive,inactive,inactive,inactive,0.944 µM (active),inactive
O=C1CCCC1C(O)c1ccc2ccccc2c1 (stereo not given),inactive,inactive,inactive,inactive,inactive,inactive
CN1c2ccccc2[C@@]2(O)C(=O)[C@@]1(C)[C@@H]1C=CCC[C@H]12,inactive,inactive,inactive,inactive,inactive,inactive
COCCN1C(=O)C2=C(C1=O)C1N(C)c3ccccc3[C@@]13C[C@@H](CO)N(C(=O)CCC(=O)OC)C3=N2 (stereo not given in full),inactive,inactive,inactive,inactive,inactive,inactive
C=CCN1C(=O)C2(CC(C)=C[C@@H](C)O2)c2c(Br)cccc21 (stereo not given in full),inactive,inactive,inactive,inactive,inactive,inactive
C=C(C)CO[C@H]1C=C[C@@H](c2ccccc2)O[C@H]1CO,inactive,inactive,inactive,inactive,inactive,inactive
COc1ccc(OC[C@@H]2CC3[C@@H](CC[C@@H](C)[C@H]3c3ccc(Br)cc3)C(=O)O2)cc1 (stereo not given in full),inactive,inactive,inactive,inactive,inactive,inactive
COCCN1C(=O)NC(c2ccco2)C(C(=O)OC)=C1C (stereo not given),inactive,inactive,inactive,inactive,inactive,inactive
COC[C@@H](O)[C@H]1OCc2cccc(OC)c2[C@H]1C=Cc1ccccc1,inactive,inactive,inactive,inactive,inactive,inactive
CC1(OC(=O)c2cnc3ccccc3n2)C(=O)C=C2C=C(C3CC3)OC=C2C1=O (stereo not given),inactive,inactive,inactive,inactive,inactive,inactive

Structure (SMILES),Potency [1],Potency [2],Potency [3],Potency [4],Potency [5],Potency [6]
COC(=O)c1cc(C(=O)OC)n2ccc3cc(OC)c(OC)cc3c12,inactive,inactive,inactive,inactive,0.531 µM (active),inactive
COCCN1C=C2C(=O)C(C)(OC(=O)c3cccs3)C(=O)C=C2C=C1CCCC(=O)OC (stereo not given),inactive,inactive,inactive,inactive,inactive,inactive
CO[C@@H]1c2cc(F)ccc2C(=CCCOC(=O)CC=Cc2ccccc2)[C@H]1C,inactive,inactive,inactive,inactive,inactive,inactive
CCN1C(=O)[C@@H]2[C@H]3[C@H](O)[C@H](O)CC(=NO[C@@H](C)c4cn([C@H](CO)Cc5ccccc5)nn4)[C@@H]3CC[C@H]2C1=O,inactive,inactive,inactive,inactive,inactive,inactive
COC[C@H]1O[C@H](c2ccccc2)C=C[C@H]1OCC=C(C)C,inactive,inactive,inactive,inactive,inactive,inactive
COC(=O)CC=C[C@@H](C)[C@@H](C=NOC[C@@H](O)[C@H]1O[C@@H]2OC(C)(C)O[C@H]2[C@@H]1O)OC,inactive,inactive,inactive,inactive,inactive,inactive
C=CCOC(=O)N[C@H](C(C(=O)OC)=C(C)NCc1ccccc1)c1cccc(C(F)(F)F)c1,inactive,inactive,inactive,inactive,inactive and 1.33 µM (active),inactive
C=CC[C@@H]1C=C[C@@H](Oc2ccc(OC)cc2)[C@H](COC(=O)c2ccc(Br)cc2)O1,inactive,inactive,inactive,inactive,inactive,inactive
CC(=O)OC[C@H]1O[C@H](C#CC2=CCCCC2)C=C[C@H]1OC(C)=O,inactive,inactive,inactive,inactive,inactive,inactive
C[C@@H]1C[C@H]2CC(=O)N3[C@H](CC(=O)N2[C@H]1c1ccccc1)C[C@@H](C)[C@@H]3c1ccccc1,inactive,inactive,inactive,inactive,inactive,inactive
C[C@H]1CC[C@H]2C(=O)O[C@H](CO)CN2[C@H]1c1ccc(Br)cc1,inactive,inactive,inactive,inactive,inactive,inactive
CCOC(=O)NN=C1C[C@@H](O)[C@@H](O)[C@@H]2[C@H]3C(=O)N(c4ccc(F)cc4F)C(=O)[C@@H]3CC[C@H]12,inactive,inactive,inactive,inactive,inactive,inactive
COc1ccc(-c2nc3c(c4c2C[C@H](c2ccccc2)OC4)CN(S(=O)(=O)c2ccc(Cl)c4nonc24)CC3)c(C)c1,inactive,inactive,inactive,inactive,inactive,inactive
COCCN1C(=O)NC(c2ccccc2)C(C(=O)OC)=C1C (stereo not given),inactive,inactive,inactive,inactive,inactive,inactive
COc1ccc(NC(=O)N2CCc3nc(-c4ccccc4)c4c(c3C2)CO[C@@H](C)C4)cc1,inactive,inactive,inactive,inactive,inactive,inactive
COC(=O)N[C@@H](c1cccc(C)c1)[C@@H](C)[N+](=O)[O-],inactive,inactive,inactive,inactive,inactive,inactive
C[C@@H]1CC[C@H]2C(=O)N(Cc3cccc([N+](=O)[O-])c3)C[C@@H](O)CN2[C@@H]1c1cccc(Br)c1,inactive,inactive,inactive,inactive,inactive,inactive
c1ccc(-c2nc(-c3ccccc3)c(Nc3ccc4ccccc4c3)o2)cc1,inactive,inactive,inactive,inactive,inactive,inactive
CCCC=CC1C(=O)[C@@H]2O[C@H]2C2(OCC(CC)(CC)CO2)C1CO (stereo not given in full),inactive,inactive,inactive,inactive,inactive,inactive
C[C@@H]1C=CCCO[C@]12C(=O)Nc1ccc(O)cc12,inactive,inactive,inactive,inactive,inactive,inactive
COC(=O)CC=C[C@H](C)[C@@H](NC(=O)C(F)(F)F)c1ccccc1Br,inactive,inactive,inactive,inactive,inactive,inactive
CCOC(=O)NN=C1C[C@@H](O)[C@@H](O)[C@@H]2[C@H]3C(=O)N([C@@H](C)c4ccccc4)C(=O)[C@@H]3CC[C@H]12,inactive,inactive,inactive,inactive,inactive,inactive
C=CCN1c2ccccc2[C@]23C[C@@H](C(=O)OC)N(C(=O)Nc4ccc(C(F)(F)F)cc4)C2=NC(C(=O)OC)=C(C(=O)OC)[C@H]13,inactive,inactive,inactive,inactive,inactive,inactive
C=CCOC(=O)N[C@@H](CC(C)C)C(C(=O)OC)=C(C)NCc1ccccc1,inactive,inactive,inactive,inactive,inactive,inactive
CC(C)OC(=O)[C@H]1O[C@H](CCCCOCc2ccccc2)[C@@H](C)[C@H]2O[C@H]21,inactive,inactive,inactive,inactive,inactive,inactive
